This is an account of results in PubChem BioAssay (EPA / NIEHS).

Structures are written as SMILES. “And” between values parts separate entries of the source, which are not always exact repeats. Equal entries are not always repeated. Some structures have more than one record in an assay (separate samples or runs), and their calls can disagree. The source made the active and inactive calls. Rule for the calls: active = hit-call score of the fitted dose curve at least 0.9, where 1 is the maximum; inactive = score below 0.9.

Read-out in assay [1]: Vascular endothelial growth factor receptor 2 (Homo sapiens) (UniProt P35968)
Kind of assay: BSK_4H_VEGFRII: BioMAP Diversity Plus: 4H Assay for Vascular endothelial growth factor receptor 2 (VEGFR2) Biomarker Activity (AID 2283031). To be noted: primary human endothelial cells (HUVEC); actives raise or lower the signal. The gist of the method:
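In this multiplexed HUVEC system, biomarker ELISA was performed after 24 h chemical exposure. Parallel SRB staining (TCA fixation, 560 nm) tracked cytotoxicity; DMSO served as baseline.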

Read-out in assay [2]: Human Leukocyte Antigen - DR isotype (HLADR), HLA-DRA (gene 3122)
Nature of the assay: BSK_BE3C_HLADR: BioMAP Diversity Plus: BE3C Assay for Human Leukocyte Antigen - DR isotype (HLADR) Biomarker Activity (AID 2283032). To be noted: primary human bronchial epithelial cells; actives raise or lower the signal. Put shortly:
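Chemicals are dosed onto BE3C bronchial epithelial cultures of human origin and left 24 h. HLA-DR is then measured by ELISA, and the endpoint is fitted in both directions using DMSO as the activity baseline.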

Read-out in assay [3]: Vascular cell adhesion molecule 1 (VCAM1), VCAM1 (gene 7412)
Nature of the assay: BSK_4H_VCAM1: BioMAP Diversity Plus: 4H Assay for Vascular cell adhesion molecule 1 (VCAM1) Biomarker Activity (AID 2283033).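 For outcome: cell-surface VCAM-1 protein measured by ELISA.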 Particulars: primary human endothelial cells (HUVEC); actives raise or lower the signal. Put shortly: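 Chemicals are added to primary human umbilical vein endothelial cells. After 24 h, VCAM-1 levels are measured by ELISA. Values come from bidirectional fitting referenced to DMSO.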

Read-out in assay [4]: Interferon-gamma inducible Protein 10 (IP10), CXCL10 (gene 3627)
Kind of assay: BSK_BE3C_IP10: BioMAP Diversity Plus: BE3C Assay for Interferon-gamma inducible Protein 10 (IP10) Biomarker Activity (AID 2283034). Particulars: primary human bronchial epithelial cells; actives raise or lower the signal. The gist of the method:
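IP-10 quantified by ELISA serves as the endpoint. Cells: primary human bronchial epithelium, read 24 h after compound addition. Activity is derived by bidirectional fitting with DMSO as negative control.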

Read-out in assay [5]: Monokine induced gamma interferon (MIG), CXCL9 (gene 4283)
Nature of the assay: BSK_BE3C_MIG: BioMAP Diversity Plus: BE3C Assay for Monokine induced gamma interferon (MIG) Biomarker Activity (AID 2283035).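 For outcome: MIG protein measured by ELISA in BE3C cultures after 24 h of dosing.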 To be noted: primary human bronchial epithelial cells; actives raise or lower the signal. Put shortly:
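Dose cells (human primary bronchial epithelial), incubate 24 h, quantify MIG by ELISA, then fit concentration–response in both directions relative to DMSO control.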

Read-out in assay [6]: Plasminogen activator inhibitor-1 (PAI1), SERPINE1 (gene 5054)
Nature of the assay: BSK_BE3C_PAI1: BioMAP Diversity Plus: BE3C Assay for Plasminogen activator inhibitor-1 (PAI1) Biomarker Activity (AID 2283037). Particulars: primary human bronchial epithelial cells; actives raise or lower the signal. The gist of the method: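 Values derive from bidirectional fitting against DMSO baseline of PAI-1 levels, measured by ELISA in human bronchial epithelial cells 24 h after compound addition.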

Read-out in assay [7]: urokinase plasminogen activator (uPA), PLAU (gene 5328)
Nature of the assay: BSK_BE3C_uPA: BioMAP Diversity Plus: BE3C Assay for urokinase plasminogen activator (uPA) Biomarker Activity (AID 2283038).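 For outcome: uPA protein level quantified by ELISA in cell cultures; uPA read one day after compound addition.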 Particulars: primary human bronchial epithelial cells; actives raise or lower the signal. The gist of the method: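 Using confluent primary human lung bronchial epithelial cultures, we dosed chemicals, waited 24 h, then ran a uPA ELISA, fitting bidirectionally against DMSO.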

Read-out in assay [8]: Urokinase-type plasminogen activator receptor (uPAR), PLAUR (gene 5329)
Nature of the assay: BSK_BE3C_uPAR: BioMAP Diversity Plus: BE3C Assay for Urokinase-type plasminogen activator receptor (uPAR) Biomarker Activity (AID 2283039).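 For outcome: uPAR protein level measured by ELISA on the cells; cells exposed to compound for one day before measurement.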 To be noted: primary human bronchial epithelial cells; actives raise or lower the signal. Put shortly: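 Steps: dose human primary bronchial epithelial cells, incubate 24 h, measure uPAR by ELISA, then fit gain- or loss-of-signal response bidirectionally relative to DMSO.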

Read-out in assay [9]: Interleukin-6 (IL6), IL6 (gene 3569)
Nature of the assay: BSK_CASM3C_IL6: BioMAP Diversity Plus: CASM3C Assay for Interleukin-6 (IL6) Biomarker Activity for (AID 2283040). Particulars: primary human coronary artery smooth muscle cells; actives raise or lower the signal.

Read-out in assay [10]: Transforming growth factor beta 1 (TGFb1), TGFB1 (gene 7040)
Nature of the assay: BSK_BE3C_TGFb1: BioMAP Diversity Plus: BE3C Assay for Transforming growth factor beta 1 (TGFb1) Biomarker Activity (AID 2283036;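 for outcome: TGF-b1 protein level measured by ELISA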). Particulars: primary human bronchial epithelial cells; actives raise or lower the signal. Put shortly:
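Bronchial epithelial primary cells are treated with test chemical, then TGF-b1 is quantified by ELISA after 24 hours. Values derive from bidirectional fitting against DMSO, with cytotoxicity checked by SRB staining in parallel cultures.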

On to `COC(F)(C(F)F)C(F)(F)F` (stereo not given), for which the outcome in assay [1], in [2], in [3], in assay [4], in assay [5] and in [6] was inactive. The outcome in assay [7], in [8] and in assay [9] was inactive.
On to `CC(C)CCCC(C)CCO` (stereo not given), for which the result in assay [1], in [3], in assay [5] and in assay [6] was inactive. Further, the concentration at half-maximal activity (AC50) in assay [2] is 29.1 µM (active); in [4], 14.4 µM (active); in assay [10], 20 µM (active); in [7], 28.6 µM (active); in assay [8], 24.9 µM (active); in [9], 32.5 µM (active).
In the case of `NCC(F)(F)C(F)(F)C(F)(F)C(F)(F)C(F)(F)C(F)(F)F`, the result in assay [2], in [3], in [4], in assay [5], in assay [7] and in assay [8] was inactive. The outcome in assay [9] was inactive.
In the case of `O=C(O)C(F)(F)C(F)(F)C(F)(F)OC(F)(C(F)(F)F)C(F)(F)F`, the outcome in assay [2], in [3], in assay [4], in assay [5], in assay [6] and in [7] was inactive. In addition, the result in assay [8] and in assay [9] was inactive.
On to `CO[Si](C)(CCC(F)(F)C(F)(F)C(F)(F)C(F)(F)C(F)(F)C(F)(F)F)OC`, for which the result in assay [2], in assay [3], in assay [4], in assay [5], in [7] and in [8] was inactive. Moreover, the outcome in assay [9] was inactive.
Turning to `Cc1ccc(O)c(-n2nc3ccccc3n2)c1`, the result in assay [2], in assay [3], in assay [4], in assay [5], in assay [10] and in [6] was inactive. Besides, the outcome in assay [7], in assay [8] and in assay [9] was inactive.
`NC(=O)C(F)(F)C(F)(F)C(F)(F)C(F)F`: the outcome in [2], in [3], in [4], in assay [5], in [7] and in assay [8] was inactive. The outcome in assay [9] was inactive.
On to `O=C(O)C(F)(F)C(F)(F)C(F)(F)OC(F)(F)F`, for which the result in [2], in assay [3], in assay [4], in assay [5], in assay [7] and in assay [8] was inactive. In assay [9], the outcome was inactive.
Take `O=C(O)C(F)(F)C(F)(F)C(F)(F)C(F)(F)C(F)(F)C(F)(F)C(F)F`: the outcome in assay [2], in assay [3], in assay [4], in [5], in assay [7] and in assay [8] was inactive. The outcome in assay [9] was inactive.
`O=S(=O)(O)CCC(F)(F)C(F)(F)C(F)(F)C(F)(F)C(F)(F)C(F)(F)C(F)(F)C(F)(F)F`: the AC50 in [2] is 20.4 µM (active) and 25.3 µM (active); in assay [4], 16.8 µM (active) and 24.1 µM (active); in assay [6] it was 8.09 µM (active). The outcome in assay [3], in [5], in assay [6], in assay [7], in [8] and in assay [9] was inactive.
Consider `O=C=NCc1cccc(CN=C=O)c1`, for which the result in [2], in assay [3], in assay [4], in assay [5], in assay [10] and in assay [7] was inactive. The result in assay [8] and in [9] was inactive.
As to `O=S(=O)(O)CCC(F)(F)C(F)(F)C(F)(F)C(F)(F)F`, the result in assay [2], in [3], in assay [4], in [5], in assay [7] and in [8] was inactive. Moreover, the result in assay [9] was inactive.
For the compound `C=C(C)C(=O)OCC(F)(F)C(F)(F)C(F)(F)C(F)F`, the result in assay [2], in [3], in assay [4], in assay [5], in [6] and in assay [7] was inactive. The outcome in assay [8] and in assay [9] was inactive.
Turning to `CCN=C1C=CC(=C(c2ccc(N(CC)CC)cc2)c2ccc(N(CC)CC)cc2)c2ccccc21`, the AC50 in assay [2] was 1.85 µM (active) and 1.69 µM (active); in assay [3], 2.13 µM (active) and 2.05 µM (active); in assay [4] it was 2.46 µM (active) and 2.22 µM (active); in [5] it was 2.48 µM (active) and 2.92 µM (active); in assay [7], 2.03 µM (active); in assay [8], 1.93 µM (active) and 1.74 µM (active). The result in [7] and in assay [9] was inactive.
For `C=CC(=O)OCC(F)(F)C(F)(F)C(F)(F)COC(=O)C=C`, the AC50 in [2] was 34.2 µM (active) and 21.4 µM (active); in assay [3], 19.1 µM (active) and 14 µM (active); in assay [4], 46.7 µM (active) and 35.5 µM (active); in assay [5], 51.8 µM (active) and 49.1 µM (active); in [7], 20.6 µM (active) and 27.4 µM (active); in assay [8], 30 µM (active) and 22.8 µM (active). In addition, in assay [9], the AC50 was 30 µM (active) and 17 µM (active).
With `O=C(O)C(F)(F)C(F)(F)C(F)(F)C(=O)O`, the result in [2], in assay [3], in assay [4], in [5], in assay [7] and in assay [8] was inactive. For the same compound, the outcome in assay [9] was inactive.
As for `C[Si](Cl)(Cl)CCC(F)(F)C(F)(F)C(F)(F)C(F)(F)C(F)(F)C(F)(F)F`, the outcome in [2], in [3], in assay [4], in [5], in assay [6] and in [7] was inactive. Also, the result in [8] and in assay [9] was inactive.
Turning to `NC(=O)C(F)(F)C(F)(F)C(F)(F)C(F)(F)C(F)(F)C(F)(F)C(F)(F)F`, the result in assay [2], in [3], in assay [4], in assay [5], in assay [7] and in [8] was inactive. Also, the result in assay [9] was inactive.

As a reminder, the AC50 is the concentration giving half of the maximal activity seen.
